Rows were chosen to be rich in hits. Some 21% of all compounds tested hit in one or more screens of this group.
DT40 TDP1 no CPT = qHTS for Inhibitors of human tyrosyl-DNA phosphodiesterase 1 (TDP1): qHTS in cells in absence of CPT; DT40 Tdp1-/- hTDP1 cells, no CPT, ATP luminescence, 48 h; Potency, µM (top dose mostly 46.2 µM), for the others: top-dose activity change, negative = growth inhibition, actives largely listed as inhibitors; 420,000 tested, 15% active; AID 686978, 2013; further: potency means the concentration at half of the fitted maximal effect; nearly all actives have a fitted effect of over 55% in size
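Cells were dispensed at 400 per well, compounds added by pin tool, plates incubated ≥48 hr at 37 °C, then CellTiter-Glo added for 30 min at room temperature before luminescence reading. Line: DT40 Tdp1-/- complemented with hTDP1; camptothecin omitted.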
RORg inh = blocks mouse ROR gamma transcriptional activity; P51450; Drosophila S2 Gal4-RORgamma UAS-luciferase reporter, 20 h; Potency, µM (doses to about 53.6 µM), inactives show top-dose activity change, negative = inhibition, hits mostly inhibitors; 310,000 tested, 5.4% active; AID 2551; further: potency means the concentration at half of the fitted maximal effect; nearly all actives have a fitted effect of over 60% in size
Target sequence (P51450 whole entry, looked up, the tested form may be a part): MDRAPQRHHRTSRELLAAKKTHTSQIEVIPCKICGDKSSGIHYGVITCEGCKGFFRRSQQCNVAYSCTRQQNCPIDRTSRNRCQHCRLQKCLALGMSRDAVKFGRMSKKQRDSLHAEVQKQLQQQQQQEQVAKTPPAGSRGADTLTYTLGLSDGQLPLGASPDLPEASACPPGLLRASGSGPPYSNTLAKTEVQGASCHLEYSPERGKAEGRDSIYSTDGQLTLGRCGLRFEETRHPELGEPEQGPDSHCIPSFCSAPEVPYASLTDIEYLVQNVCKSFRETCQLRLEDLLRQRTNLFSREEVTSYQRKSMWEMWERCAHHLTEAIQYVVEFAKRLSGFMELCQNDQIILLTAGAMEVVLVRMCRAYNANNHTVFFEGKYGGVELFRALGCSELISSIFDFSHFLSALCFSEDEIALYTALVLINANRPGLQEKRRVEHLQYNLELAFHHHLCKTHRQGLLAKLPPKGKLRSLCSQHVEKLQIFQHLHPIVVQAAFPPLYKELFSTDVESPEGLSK
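Stable Schneider cell line, Gal4 DNA-binding domain fused to ROR gamma, UAS-luciferase. Cmpd 1 hr RT → CuSO4 700 uM final → 20 hr RT → luciferase reagent 10 min → luminescence.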
DT40 TDP1 CPT = growth inhibition of DT40 Tdp1-/-;hTDP1 cells with camptothecin (screen for TDP1 inhibitors) | chicken DT40 Tdp1-/-;hTDP1 cells + 20 nM CPT, ATP luminescence, 48 h | Potency, µM (titrated, usually from 46.2 µM), without a hit: at the highest dose activity change, negative = growth inhibition, most hits filed as inhibitors | 420,000 tested, 12% active | AID 686979; further: potency means the concentration at half of the fitted maximal effect; nearly all actives have a fitted effect of over 55% in size
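Chicken DT40 Tdp1-/- cells stably complemented with human TDP1 were seeded at 400 cells/well in medium containing 20 nM camptothecin, exposed to pin-transferred compounds, and grown at 37 °C for at least 48 hr. Viability was read as ATP luminescence.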
IL-1B inflam inh = inflammasome signaling inhibition, IL-1 beta readout; 360,000 tested, 4.7% active; activity change, % at 57.5 µM; AID 743279; THP-1 LPS/ATP IL-1B secretion, AlphaLISA, 16 h; stronger effect = lower value; in the data active means activity change below about -50%; inconclusive means mostly about -30% to -49%
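Secreted IL-1B measured by AlphaLISA bead assay after 16 h compound exposure of THP-1 cells; compounds (final up to 57.5 uM) added 1 h before LPS (250 ng/mL) and ATP (1.25 mM) stimulation; lower signal means less secretion.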
Gal4-VP16 FLuc = Gal4-VP16 reporter inhibition counter-screen | Drosophila S2 Gal4-VP16 UAS-luciferase, luminescence, 20 h | Potency, µM (top dose mostly 53.6 µM), inactives show top-dose activity, negative = inhibition, actives largely listed as inhibitors | 310,000 tested, 3.5% active | AID 2546;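 further: Gal4-VP16 expression switched on by copper sulfate through the metallothionein promoter; potency means the concentration at half of the fitted maximal effect; nearly all actives have a fitted effect of over 50% in size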
ELG1 DNA repair = inhibitors of ELG1-dependent DNA repair in HEK293T cells | Potency, µM (titrated, usually from 46.1 µM), without a hit: at the highest dose activity change, negative = inhibition, most hits filed as inhibitors | HEK293T ELG1-luciferase reporter, luminescence, 16 h; DNA damage induced by 5-fluorouridine | 330,000 tested, 2.3% active; further: potency means the concentration at half of the fitted maximal effect; nearly all actives have a fitted effect of over 55% in size
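HEK293T cells expressing luciferase-tagged ELG1 (2,000/well) received 5-Fluorouridine plus compound or DMSO for 16 hr at 37 °C. Luciferase was read by ONE-Glo luminescence after 30 min at room temperature.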
The depositor's hits bear a star; ? = inconclusive; · = no result given; ! = a repeat was not active; [ ] = another dose, or the depositor's remark. Unless noted, the call rests on the fitted dose curve; in most records, active means well fitted curve in the direction sought with a large enough effect; inconclusive means small, poorly fitted or top-dose-only effect, or another doubt; inactive means no such curve, though single readings can be large; an effect the other way counts as inactive or inconclusive. On the % scale 0 is the no-effect control and ±100 the full control effect.

SMILES	DT40 TDP1 no CPT	RORg inh	DT40 TDP1 CPT	IL-1B inflam inh	Gal4-VP16 FLuc	ELG1 DNA repair
CCc1cc[n+](/C(C(=S)Nc2cccc(C)c2)=C(/[O-])c2ccc(C)c([N+](=O)[O-])c2)cc1	12µM*	-41%	16µM*	-26	0%	-4%
Fc1ccc(-c2ccc3c(c2)C2CC3CCN2)cc1 (centres undefined)	23µM*	·	18µM*	0	·	·
CC(=NO)C1CCC2C3CCC4=CC(=NO)CCC4(C)C3C(=O)CC12C (centres undefined)	16µM*	·	13µM*	44	·	·
Cc1ccc(CN2CC(N3CCN(CC4CC4)CC3)CS2(=O)=O)cc1 (centres undefined)	1%	·	1%	8	·	·
O=C1NC2(CCCCCC2)Cc2ccccc21	0%	1%	9%	31	5%	3%
C[C@H](CO)N1C[C@H](C)[C@@H](CN(C)Cc2ccc(C(=O)O)cc2)Oc2ncc(Br)cc2C1=O	-4%	·	0%	0	·	·
COc1ccc(Oc2c(C)oc3c(CN4CCOCC4)c(O)ccc3c2=O)cc1	-18%	17%	-8%	6	1%	-2%
CN(C)c1ccc(C2Nc3cccc4cccc(c34)N2)cc1	23µM*	-20%	?	10	8%	?
COc1cc(-c2cc(C)c3cccc(OC)c3n2)cc2c1OCCN(C(=O)CC1NC(=O)c3ccccc31)C2 (centres undefined)	-14%	·	-14%[9.04 µM]	·	·	·
C/C(=N\NC(N)=O)c1ccc(-n2ccnc2)cc1	-2%	36%	-5%	-5	-8%	22%
CC(C)CC#Cc1ccc2c(c1)O[C@H](CN(C)C(=O)Cc1ccncc1)[C@H](C)CN([C@H](C)CO)S2(=O)=O	26µM*	·	?	-28	·	·
COCCCC/C(=N\OCCN)c1ccc(C(F)(F)F)cc1	21µM*	6%	13µM*!	-51*!	-13%	?
CCCc1cc(=O)n(-c2nc3ccccc3s2)[nH]1	17%	?	0%	11	0%	21µM*
CCc1ccc(CNc2ccc3c(c2)ncn3C(C)(C)C)cc1	21µM*	?	21µM*	-78*	?	?
Cc1cc2[nH]c(=O)c(=O)[nH]c2cc1S(=O)(=O)NC1CCCCC1C (centres undefined)	0%	-43%	4%	0	?	14%
CCN(CC)S(=O)(=O)c1ccc(S(=O)(=O)N(CC(=O)Nc2ccccc2)Cc2ccco2)cc1	?	40%	18µM*	6	-21%	?
CCOc1ccc(-c2cc3c(=O)n(CC(=O)NCc4ccc(Cl)cc4)ccn3n2)cc1	0%	·	-14%	·	·	·
O=C(C[n+]1cnn(CC(=O)c2ccc(Cl)cc2Cl)c1)c1ccc([N+](=O)[O-])cc1	?	-6%	?	-71*	-4%	-2%
CN1N=C(C(C)(C)C)CSC1=Nc1ccccc1	?	6%	2%	17	-11%	6%
CNS(=O)(=O)c1cn(CC(=O)Nc2ccc(OC)c(Cl)c2)cc1S(=O)(=O)NC	-9%	·	0%	·	·	·
COc1cccc(Nc2ncc3nc(CCc4ccccc4)c(=O)n(C[C@H]4CCCO4)c3n2)c1	?	34%	-15%	·	8%	·
O=P1(O)OP(=O)(O)OP(=O)(O)O1.[Al]	·	12%	·	·	-4%	·
Cc1noc(C)c1C(=O)N1CCC[C@@]2(CCN(C(=O)Nc3cccc(C#N)c3)C2)C1	-3%	27%	7%	·	-1%	·
COCCCNC(=O)C[C@H]1C[C@H](C(=O)N(C(C)C)C(C)C)[C@@]2(C)c3[nH]c4ccc(Cl)cc4c3CCN2C1=O	8.2µM*	·	12µM*	5	·	-15%
Cc1cccc(NCc2ccccc2O)c1C	-17%	17%	-6%	1	-10%	15%

Bioassay records (PubChem BioAssay)
